Source: PubChem BioAssay (NCI)
About 83,000 compounds went through this panel and 20% of them were active in at least one assay; those are over-represented in the sample as a whole.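 For each line, cells grew in 96-well plates with the test compound present at a single concentration for 48 hours.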 Values without a mark were called inactive. The source made the active and inactive calls. The calls were made as follows: active = growth percent below 10; inactive = the rest.

Test system: MDA-MB-468 breast
Experiment: NCI-60 one-dose screen, 48 h (100 = growth as untreated, 0 = no growth, -100 = all killed)
Settings: 10 µM unless noted

SMILES | growth
COc1ccc(NC(=O)CCn2cnc3c(cc(-c4ccccc4)n3-c3ccccc3)c2=O)cc1 | 79.5%
CCCCCCSc1ncnc2nc[nH]c12 | 67.3%
CC(=O)Nc1ccc(Sc2ccc(NC(C)=O)cc2)cc1 | 100%
Cc1sc2c(c1C)c(=O)nc1c(-c3nc(-c4ccc(F)cc4)no3)n[nH]n12 | 110%
CN1CCN(Cc2ccc(NC(=O)c3cncc(C#Cc4[nH]nc5ncncc45)c3)cc2C(F)(F)F)CC1 | 58%
Nc1c(Br)cc(Br)cc1-c1n[nH]c(=O)[nH]c1=O | 104%
COc1cc2cc3cc4cc(OC)c(OC)cc4c(C)[n+]3cc2cc1OC (tested in a mixture with another compound) | 44%
CN(C)c1ccc(-c2ccc3[nH]c(=O)nc(-c4ccc(F)cc4)c3c2)cn1 | 1.22% (active)
N#Cc1cnc2ccc(-c3cnc4[nH]ncc4c3)cc2c1N1CCc2cc(F)c(Cl)cc21 | -19.8% (active)
COc1ccc(Nc2nccc(Nc3ccc4[nH]ncc4c3)n2)cc1 | 44%
COC(=O)c1c(C)nc(C)c2c1C(=O)C(Br)=C(NCc1ccccc1)C2=O | -21.3% (active)
COc1ccc(/C=N/NC(=O)Cn2c(-c3ccc(S(C)(=O)=O)cc3)nc3ccccc32)cc1 | 98.3%
Cn1c(=O)c(S(=O)(=O)c2ccccc2)cc2ccc3c(cnn3-c3ccc(Cl)cc3)c21 | 72.3%
CC(=O)c1ccc(-n2cc(CN3CCN(c4cc5c(cc4F)c(=O)c(C(=O)O)cn5C4CC4)CC3)nn2)cc1 | 72.5%
CC(C)SC1=NC(=C(C(=N1)NC2=ClC=CC=C2)C#N)C3=CC=CC=C3 | 43%
O=C(Cn1c[n+](CC(=O)c2ccc(-c3ccccc3)cc2)c2ccccc21)Nc1cccc2cccnc12 | -6.11% (active)
Cc1c(CN2CCN(C(=O)[C@H](C)O)CC2)sc2c(N3CCOCC3)nc(-c3cnc(N)nc3)nc12 | -49.6% (active)
O=C(O)c1ccc[n+](CC(=O)N2CCN(c3cc4c(cc3F)c(=O)c(C(=O)O)cn4C3CC3)CC2)c1 | 81.4%
Cc1nc2c(c(N3CCCc4ccccc43)n1)CCC2 | 8.12% (active)
C[C@@H]1CC[C@@H]2[C@@H]1[C@H](OC(=O)/C=C/c1ccccc1)[C@]1(c3ccccc3)C[C@@H](OC(=O)CO)[C@@]2(C)O1 | 87.5%

SMILES | growth
O=C1OCC2=C1C(c1cccc(Cl)c1)c1cc3c(cc1N2CCO)CCC3 (stereo not given) | -9.35% (active)
C=C(c1ccc(OC)c(/C=C/C(=O)c2ccc3c(c2)OCO3)c1)c1cc(OC)c(OC)c(OC)c1 | 37.4%
CCOC(=O)c1c(C(=O)OCC)c2cc(-c3ccn4c(C(=O)c5ccccc5)c(C(=O)OCC)c(C(=O)OCC)c4c3)ccn2c1C(=O)c1ccccc1 | 106%
COc1ccc(N=Nc2ccc(O)c(=O)cc2)cc1 | -31.9% (active)
Cc1cc2c(F)c(Oc3ncnn4cc(OC[C@@H](C)OC(=O)[C@H](C)N)c(C)c34)ccc2[nH]1 | 71.5%
c1cc(OCCN2CCCCC2)ccc1CNc1ccc2nc(CCC3CCCCC3)[nH]c2c1 | 27.4%
COc1cc2nc(Sc3sc(N)nc3C)n(-c3ccc(Oc4ccccc4)cc3)c(=O)c2cc1OC | 80.2%
NS(=O)(=O)c1ccc(C(=O)N=Nc2c(O)[nH]c3c(F)cccc23)cc1 | 96.3%
COC(c1ccccc1)C(Br)C(=O)c1ccccc1 (stereo not given) | 94.8%
COc1cccc(C(=O)Nc2cccc(NC(=O)c3ccccn3)c2)c1 | 105%
Oc1c(Cl)cc(Cl)c2ccc(Cn3cc(-c4cc(C(F)(F)F)cc(C(F)(F)F)c4)nn3)nc12 | 18.6%
OCC1OC(OC2C(O)C(CO)OC2(CO)OC2OC(CO)C(O)C(O)C2O)C(O)C(O)C1O (stereo not given) | 112%
CC1(C)CC(=O)C=C(N)C1 | 90.5%
CCCCNCCCCCNc1cc(OC)cc2cccnc12 | 68.8%
CC(=O)Nc1ncc(S(=O)(=O)c2ccc([N+](=O)[O-])cc2)s1 | 107%
FCc1ncc(-c2ccc(C(F)(F)F)cc2)c(NC2CCCCCC2)n1 | 24.8% [100 µM]
COc1ccc(-n2c(COc3ccc(F)cc3)n[nH]c2=S)cc1 | 103%
Oc1ccc(CSc2nnc(-c3ccc(Oc4ccccc4)cc3)n2-c2ccccc2)c2cccnc12 | -2% (active)
Cc1nc(Nc2cccnc2)sc1C(=O)/C=C/c1ccc(F)cc1 | 26.7%
O=C(Nc1ccc(Cl)cc1)Nc1ccc(Oc2nncc3ccccc23)cc1 | -76.2% (active)
